Measured values from PubChem BioAssay (EPA / NIEHS).
Where “and” joins values, the source holds several entries; their conditions need not be identical. Equal values may be shown once. Some structures have more than one record in an assay (separate samples or runs), and their calls can disagree. Calls of active or inactive are those of the source. How the source made its calls: active means hit-call score of the fitted dose curve at least 0.9, where 1 is the maximum; inactive means score below 0.9.

test: ATG_TAL_CIS: Attagene CIS-FACTORIAL HepG2 Assay for human TAL Basal Promoter (AID 2282966); details: HepG2 Attagene cis-factorial TAL promoter reporter; actives raise or lower the signal;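 further: background control endpoint measuring basal TAL promoter reporter mRNA not a specific factor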
How it was run: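 Human hepatoma HepG2 cells, transfected with promoter-regulated reporter units, were treated 24 h. Reporter transcript levels, measured through RT-PCR and capillary electrophoresis, were fitted for gain or loss relative to DMSO.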

Row | Structure (SMILES) | outcome | AC50
1 | O=C(O)C(F)(OC(F)(F)C(F)(OC(F)(F)C(F)(OC(F)(F)C(F)(F)C(F)(F)F)C(F)(F)F)C(F)(F)F)C(F)(F)F (stereo not given) | inactive | –
2 | O=C(O)C(F)(F)C(F)(F)C(F)(F)C(F)(F)C(F)(F)C(F)(F)C(F)(F)C(F)(F)Cl | inactive | 50 µM (active)
3 | c1ccc(-c2ccccc2-c2ccccc2)cc1 | inactive | –
4 | CNC(=S)NC | inactive | –
5 | OCCCC(F)(F)C(F)(F)C(F)(F)C(F)(F)C(F)(F)C(F)(F)C(F)(F)F | inactive | 88.7 µM (active)
6 | CCN(CC)c1ccc2c(C)cc(=O)oc2c1 | inactive | –
7 | O=C(O)C(F)(F)C(F)(F)C(F)(F)C(F)(F)C(F)(F)C(F)(F)C(F)(F)C(F)(F)C(F)(F)C(F)(F)C(F)(F)C(F)(F)C(F)(F)F | inactive | –
8 | FC(F)(F)C(F)(F)C(F)(F)C(F)(F)CCI | inactive | –
9 | Cc1ccc(S(=O)(=O)NCl)cc1 | inactive | –
10 | C=CC(=O)OCC(F)(F)C(F)(F)C(F)(F)C(F)(F)C(F)(F)C(F)(F)C(F)(F)F | inactive | –
11 | C#C[C@]1(O)CC[C@H]2[C@@H]3CCc4cc(OC)ccc4[C@H]3CC[C@@]21C | inactive | –
12 | O=C(O)C(F)(F)C(F)(F)OC(F)(F)F | inactive | –
13 | CCCCCCCCCCCCCCCC[N+](C)(C)Cc1ccccc1 | inactive | –
14 | CCO[Si](CCC(F)(F)C(F)(F)C(F)(F)C(F)(F)C(F)(F)C(F)(F)F)(OCC)OCC | inactive | –
15 | c1ccc(B(c2ccccc2)c2ccccc2)cc1 | inactive | –
16 | C=C(C)C(=O)OCCC(F)(F)C(F)(F)C(F)(F)C(F)(F)C(F)(C(F)(F)F)C(F)(F)F | inactive | –
17 | COC(=O)C1CCC(C(=O)OC)CC1 (stereo not given) | inactive | –

Row | Structure (SMILES) | outcome | AC50
18 | CC(C)OC(=O)c1ccccc1C(=O)OC(C)C | inactive | –
19 | CCCCCCC(C)OC(=O)CCCCC(=O)OC(C)CCCCCC (stereo not given) | inactive | –
20 | C=CC(F)(F)C(F)(F)C(F)(F)C(F)(F)C(F)(F)C(F)(F)C(F)(F)C(F)(F)F | inactive | –
21 | C(=C(c1ccccc1)c1ccccc1)c1ccccc1 | inactive | –
22 | O=C(O)C(F)(F)C(F)(F)C(F)(F)F | inactive | –
23 | OC[C@@H](O)[C@@H](O)[C@H](O)[C@@H](O)CO | inactive | –
24 | O=C(OCCOCCOCCOC(=O)c1ccccc1)c1ccccc1 | inactive | –
25 | OCC(F)(F)C(F)(F)C(F)(F)F | inactive | –
26 | O=C(CC(=O)C(F)(F)C(F)(F)F)C(F)(F)F | inactive | –
27 | Oc1ccc(Nc2ccccc2)cc1 | inactive | –
28 | COC(=O)CCC(F)(F)C(F)(F)C(F)(F)C(F)(F)F | inactive | –
29 | CCCCCCCOC(=O)c1ccccc1C(=O)OCCCCCCC | inactive | –
30 | OCC(F)(F)C(F)(F)C(F)(F)C(F)(F)C(F)(F)C(F)F | inactive | –
31 | FC(F)(F)C(F)(F)C(F)(F)C(F)(F)C(F)(F)C(F)(F)CC1CO1 (stereo not given) | inactive | –
32 | CC/C=C\CCOC(=O)c1ccccc1 | inactive | –
33 | CS(C)(=O)=O | inactive | –
34 | C=CC(F)(F)C(F)(F)C(F)(F)C(F)(F)C(F)(F)C(F)(F)C(F)(F)C(F)(F)C=C | inactive | –

test: ATG_TGFb_CIS: Attagene CIS-FACTORIAL HepG2 Assay for human Transforming Growth Factor (TGF) (AID 2282967); details: HepG2 Attagene CIS TGFb reporter, mRNA transcription; actives raise or lower the signal
How it was run: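 Endogenous TGFB1-linked transcription factor activity read as reporter mRNA via RT-PCR and capillary electrophoresis, 24 h after dosing transiently transfected HepG2 cells. Gain or loss of signal fitted relative to DMSO.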

Row | Structure (SMILES) | outcome | AC50
35 | O=C(O)C(F)(OC(F)(F)C(F)(OC(F)(F)C(F)(OC(F)(F)C(F)(F)C(F)(F)F)C(F)(F)F)C(F)(F)F)C(F)(F)F (stereo not given) | inactive | –
36 | O=C(O)C(F)(F)C(F)(F)C(F)(F)C(F)(F)C(F)(F)C(F)(F)C(F)(F)C(F)(F)Cl | – | 74.7 µM (active) and 82.8 µM (active)
37 | c1ccc(-c2ccccc2-c2ccccc2)cc1 | inactive | –
38 | CNC(=S)NC | inactive | –
39 | OCCCC(F)(F)C(F)(F)C(F)(F)C(F)(F)C(F)(F)C(F)(F)C(F)(F)F | inactive | –
40 | CCN(CC)c1ccc2c(C)cc(=O)oc2c1 | inactive | –
41 | O=C(O)C(F)(F)C(F)(F)C(F)(F)C(F)(F)C(F)(F)C(F)(F)C(F)(F)C(F)(F)C(F)(F)C(F)(F)C(F)(F)C(F)(F)C(F)(F)F | inactive | –
42 | FC(F)(F)C(F)(F)C(F)(F)C(F)(F)CCI | inactive | –
43 | Cc1ccc(S(=O)(=O)NCl)cc1 | inactive | –
44 | C=CC(=O)OCC(F)(F)C(F)(F)C(F)(F)C(F)(F)C(F)(F)C(F)(F)C(F)(F)F | inactive | –
45 | C#C[C@]1(O)CC[C@H]2[C@@H]3CCc4cc(OC)ccc4[C@H]3CC[C@@]21C | – | 139 µM (active)
46 | O=C(O)C(F)(F)C(F)(F)OC(F)(F)F | inactive | –
47 | CCCCCCCCCCCCCCCC[N+](C)(C)Cc1ccccc1 | inactive | –
48 | CCO[Si](CCC(F)(F)C(F)(F)C(F)(F)C(F)(F)C(F)(F)C(F)(F)F)(OCC)OCC | inactive | –
49 | c1ccc(B(c2ccccc2)c2ccccc2)cc1 | inactive | –
50 | C=C(C)C(=O)OCCC(F)(F)C(F)(F)C(F)(F)C(F)(F)C(F)(C(F)(F)F)C(F)(F)F | inactive | –
51 | COC(=O)C1CCC(C(=O)OC)CC1 (stereo not given) | inactive | –

Row | Structure (SMILES) | outcome | AC50
52 | CC(C)OC(=O)c1ccccc1C(=O)OC(C)C | inactive | –
53 | CCCCCCC(C)OC(=O)CCCCC(=O)OC(C)CCCCCC (stereo not given) | inactive | –
54 | C=CC(F)(F)C(F)(F)C(F)(F)C(F)(F)C(F)(F)C(F)(F)C(F)(F)C(F)(F)F | inactive | –
55 | C(=C(c1ccccc1)c1ccccc1)c1ccccc1 | – | 100 µM (active)
56 | O=C(O)C(F)(F)C(F)(F)C(F)(F)F | inactive | –
57 | OC[C@@H](O)[C@@H](O)[C@H](O)[C@@H](O)CO | inactive | –
58 | O=C(OCCOCCOCCOC(=O)c1ccccc1)c1ccccc1 | inactive | –
59 | OCC(F)(F)C(F)(F)C(F)(F)F | inactive | –
60 | O=C(CC(=O)C(F)(F)C(F)(F)F)C(F)(F)F | inactive | –
61 | Oc1ccc(Nc2ccccc2)cc1 | inactive | –
62 | COC(=O)CCC(F)(F)C(F)(F)C(F)(F)C(F)(F)F | inactive | –
63 | CCCCCCCOC(=O)c1ccccc1C(=O)OCCCCCCC | inactive | –
64 | OCC(F)(F)C(F)(F)C(F)(F)C(F)(F)C(F)(F)C(F)F | inactive | –
65 | FC(F)(F)C(F)(F)C(F)(F)C(F)(F)C(F)(F)C(F)(F)CC1CO1 (stereo not given) | inactive | –
66 | CC/C=C\CCOC(=O)c1ccccc1 | inactive | –
67 | CS(C)(=O)=O | inactive | –
68 | C=CC(F)(F)C(F)(F)C(F)(F)C(F)(F)C(F)(F)C(F)(F)C(F)(F)C(F)(F)C=C | inactive | –
